HT1080-NT tox: kills 2HG-producing HT-1080-NT fibrosarcoma cells. HT-1080-NT fibrosarcoma viability, CellTiter-Glo ATP luminescence, 48 h. Potency, µM (doses to about 46.1 µM), actives largely listed as cytotoxic. actives 1.6% (n = 360,000);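 note: NT is the 2HG producing partner of a matched IDH1 knockdown line; nearly all actives have a fitted effect of over 55% in size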
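Luminescent CellTiter-Glo readout after 48 hours of compound exposure at 37 degrees C defined viability of HT-1080-NT cells. Activity was normalized to DMSO wells and cell-free media wells; concentration-response curves were fitted and assigned curve classes.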
HT1080 IDH1KD tx: HT-1080 IDH1 knockdown cell toxicity (counter line). HT-1080 IDH1 knockdown viability, ATP luminescence, 48 h. Potency, µM (titrated, usually from 46.1 µM), most hits filed as cytotoxic. actives 2% (n = 360,000)
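Viability of IDH1-knockdown HT-1080 fibrosarcoma cells was assessed by CellTiter-Glo after 48 h at 37 °C with titrated compound; concentration-effect curves were classified by fit quality and response size.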
TDP1 cell CPT: DT40-hTDP1 cell growth loss with CPT; AID 686979; Potency, µM (highest dose often 46.2 µM), usual class: inhibitors; chicken DT40 Tdp1-/-;hTDP1 cells + 20 nM CPT, ATP luminescence, 48 h; actives 12% (n = 420,000); note: nearly all actives have a fitted effect of over 55% in size
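Chicken DT40 Tdp1-/- cells complemented with human TDP1, 400 cells/well, exposed to compounds plus 20 nM camptothecin for at least 48 h at 37 C; viability read as ATP content by CellTiter-Glo luminescence.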
IL-1B inflam inh: inflammasome signaling inhibition, IL-1 beta readout | THP-1 LPS/ATP IL-1B secretion, AlphaLISA, 16 h; hits give low values | activity change, % at 57.5 µM | actives 4.7% (n = 360,000) | AID 743279; in the data active = activity change below about -50%; inconclusive = mostly about -30% to -49%
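Secreted IL-1B measured by AlphaLISA bead assay after 16 h compound exposure of THP-1 cells; compounds (final up to 57.5 uM) added 1 h before LPS (250 ng/mL) and ATP (1.25 mM) stimulation; lower signal means less secretion.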
TDP1 cell noCPT: qHTS for Inhibitors of human tyrosyl-DNA phosphodiesterase 1 (TDP1): qHTS in cells in absence of CPT | actives 15% (n = 420,000) | Potency, µM (highest dose often 46.2 µM), actives largely listed as inhibitors | AID 686978, 2013 | DT40 Tdp1-/- hTDP1 cells, no CPT, ATP luminescence, 48 h; note: nearly all actives have a fitted effect of over 55% in size
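Luminescent ATP content (CellTiter-Glo) served as the growth readout. Knockout chicken DT40 cells expressing human TDP1 were exposed to compounds without camptothecin for a minimum 48 hr at 37 °C.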
A number is an active result; . = inactive; ? = inconclusive; / = no result given; ! = not confirmed by another sample; [ ] = remark or other dose. Most compounds without a hit are left out; they make up all but 19% or so of the library. Unless noted, calls come from the whole dose curve; as a rule, active = well fitted curve in the direction sought with a large enough effect; inconclusive = small, poorly fitted or top-dose-only effect, or another doubt; inactive = no such curve, though single readings can be large; an effect the other way counts as inactive or inconclusive.

SMILES	HT1080-NT tox	HT1080 IDH1KD tx	TDP1 cell CPT	IL-1B inflam inh	TDP1 cell noCPT
CCOC(=O)c1nc2ccccc2c(=O)n1-c1ccc(C)cc1C	.	.	8.2µM	.	10.3µM
NNC(=O)CP(=O)(c1ccccc1)c1ccccc1	.	.	?	.	11.9µM!
CCOC(=O)[C@]12Cc3c(cc(OC)c(OC)c3OC)[C@H]1N(C1CCCCC1)C(=O)c1ccccc12	3.3µM	2.9µM	2.9µM	-113	3.7µM
O=C(CCCN1CCC2(CC1)C(=O)N(Cc1cccc(F)c1)CN2c1ccccc1)c1ccc(F)cc1	/	/	30µM	/	15µM
C=CCn1c(O)c(C=NCCN2CCOCC2)c(=O)[nH]c1=S	.	.	.	.	.
COC(=O)C1=C(c2ccc(OC(F)(F)F)cc2)C[C@@H]2CC[C@H]1N2C(=O)NCCCOC(C)C	.	.	?	.	?
CCCCCn1c(=O)c(C(=O)Nc2nc(CC(=O)OCC)cs2)c(O)c2ccccc21	.	.	4.1µM	.	4.6µM
CCN1/C(=C/C=C/C2=[N+](CC)c3ccccc3C2(C)C)C(C)(C)c2ccccc21	9.2µM	10.3µM	0.146µM	-104.6	0.13µM
OCC1OC(O)CC(O)C1O (stereo not drawn)	.	.	.	.	.
COC(=O)C1=C(c2ccc(OC(F)(F)F)cc2)C[C@@H]2CC[C@H]1N2C(=O)NC(C)C	.	.	16µM	.	21µM
Nc1ccc(N)cc1	/	/	.	/	.
COc1ccc(C(=O)NC(=S)N2C[C@H]3C[C@H](C2)c2cccc(=O)n2C3)cc1	.	.	.	.	.
CN=C1CN(O)C(c2ccccc2)c2cc(Cl)ccc2N1 (stereo not drawn)	.	.	.	.	?
CC(C)CNc1c2c(nc3ccccc13)CCC2	.	.	?	-60	18µM
O=S(=O)(c1ccc(Cl)cc1)N1CCC(n2cnc3cc(C(F)(F)F)ccc32)CC1	.	.	?	.	?
N[C@@]1(C(=O)O)CC[C@@H](C(=O)O)C1	.	.	?	.	.
COc1ccc2c3c1O[C@H]1[C@@H](O)C=C[C@H]4[C@@H](C2)NCC[C@@]341	/	/	.	/	?
Cc1c(C(=O)NCc2ccc(Cl)c(Cl)c2)sc(=O)n1Cc1ccc(S(=O)(=O)N(C)C)cc1	.	?	8.2µM	.	14.6µM
CCOC(=O)C(O)(c1ccc(N=c2ccccn2C)cc1)C(F)(F)F (stereo not drawn)	.	.	.	.	.
CCCCCn1c(=O)c(C(=O)Nc2cnccn2)c(O)c2ccccc21	.	.	4.1µM	.	2.9µM
CCOC(=O)c1c(N)n(CCCOC(=O)c2ccco2)c2nc3ccccc3nc12	23µM	18µM	12µM	.	13µM
CCCCCCn1c(=O)c(C(=O)Nc2cccc(C)n2)c(O)c2ccccc21	.	.	3.7µM	.	3.7µM
Cc1ccc(C2=CCNCC2)cc1	.	.	.	.	.
Cc1ccccc1OCC(=O)N1CCN(CCc2ccccn2)CC1	/	/	.	/	.
COc1cc2c(cc1OC)C(C1c3cc4c(cc3CCN1C)OCO4)OC2=O (stereo not drawn)	.	.	.	.	.
SMILES	HT1080-NT tox	HT1080 IDH1KD tx	TDP1 cell CPT	IL-1B inflam inh	TDP1 cell noCPT
COc1ccc(C(c2nnnn2Cc2ccccc2)N2CCC(n3c(=O)[nH]c4ccccc43)CC2)cc1 (stereo not drawn)	?	?	18µM	.	16µM
CN1CCC(C)(O)C2CCCCC21 (stereo not drawn)	.	.	.	.	.
O=c1c2ccccc2nc(-c2ccccc2F)n1-c1ccccc1	.	.	?	.	7.3µM
C=C(C)[C@H]1O[C@H]2CC[C@@]3(C)[C@@](O)(CC[C@H]4[C@@H]5OC(C)(C)[C@H]6C[C@@H]7C(=C)Cc8c(Cl)cc9[nH]c(c5c9c8[C@@]76O)[C@@]43C)[C@]23O[C@@H]3[C@H]1O	/	/	?	/	12µM
Brc1ccc2[nH]cc(C=NN3CCCCCC3)c2c1	.	.	23µM	.	13µM
O=C1CC2OCC=C3CN4CC[C@@]56c7ccccc7N1C5C2C3CC46 (stereo partly drawn)	/	/	/	/	.
CC1CCCN(CCCNC(=O)c2ccc3c(c2)N(Cc2cccc(Cl)c2)C(=O)c2ccccc2S3=O)C1 (stereo not drawn)	.	?	?	?	?
COC(=O)C1=C(c2ccc(F)cc2OCc2ccccc2)C[C@@H]2CC[C@H]1N2C(=O)NCc1ccc(F)cc1	.	.	?	.	?
CCCCn1c(O)c(/C=N/N2CCOCC2)c(=O)[nH]c1=S	.	.	.	.	.
CC(C)[C@]12O[C@H]1[C@@H]1O[C@]13[C@]1(O[C@H]1C[C@H]1C4=C(CC[C@@]13C)C(=O)OC4)[C@@H]2O	/	/	0.121µM	/	0.153µM
CCCCC(=O)Nc1c(C(=O)N2CCN(c3ccccc3F)CC2)oc2ccccc12	/	/	14.6µM	/	9.2µM

High-throughput results as filed in PubChem.
